High-throughput results: PubChem BioAssay, National Center for Advancing Translational Sciences (NCATS)
HT1080 IDH1KD tx: toxicity to HT-1080 IDH1 knockdown cells (counter line) | HT-1080 IDH1 knockdown viability, ATP luminescence, 48 h | Potency, µM (top dose mostly 46.1 µM), for inactives: top-dose activity, negative = toxicity, actives largely listed as cytotoxic | 360,000 tested, 2% active;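 also: 0% = DMSO wells and -100% = cell-free medium wells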
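Viability of IDH1-knockdown HT-1080 fibrosarcoma cells was assessed by CellTiter-Glo after 48 h at 37 °C with titrated compound; concentration-effect curves were classified by fit quality and response size.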
HT1080-NT tox: kills 2HG-producing HT-1080-NT fibrosarcoma cells. HT-1080-NT fibrosarcoma viability, CellTiter-Glo ATP luminescence, 48 h. Potency, µM (titrated, usually from 46.1 µM), for inactives: at the highest dose activity, negative = less viability, usual class: cytotoxic. 360,000 tested, 1.6% active;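 also: NT is the 2HG producing partner of a matched IDH1 knockdown line; 0% = DMSO-treated cells and -100% = media-only wells without cells; nearly all actives have a fitted effect of over 55% in size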
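Compounds were tested in concentration-response format on HT-1080-NT cells for 48 hours at 37 degrees C. Cell viability came from CellTiter-Glo luminescence; curves were classified by r2, response magnitude and activity.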
SW480 rereplic: DNA re-replication induction in SW480 cells. SW480 DNA re-replication, Hoechst DNA content imaging, 48 h. AID 624297. 340,000 tested, 1.8% active. Potency, µM (titrated, usually from 46.1 µM), without a hit: at the highest dose re-replication activation, hits mostly activators; also: % of control where 0% means no effect; nearly all actives have a fitted effect of over 55% in size
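Image-based DNA-content assay: after two days of treatment, nuclei were labelled with the DNA dye Hoechst and imaged, and hits were compounds raising the count of nuclei showing high fluorescence intensity.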
KB-3-1 tox: KB-3-1 parental cell cytotoxicity; 400,000 tested, 1.4% active; Potency, µM (titrated, usually from 46.1 µM), actives largely listed as cytotoxic; KB-3-1 viability, CellTiter-Glo ATP luminescence, 72 h; AID 1347075; also: % is scaled to controls: 0 for no effect and ±100 for the full control effect; nearly all actives have a fitted effect of over 60% in size
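Here the drug-naive KB-3-1 line serves as comparator for MDR sub-line selectivity; cells received compound titrations, 72 h at 37 °C, then CellTiter-Glo readout.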
MCF10A rerep: DNA re-replication induction in MCF 10a cells | MCF 10A DNA re-replication, Hoechst nuclear intensity, 48 h | Potency, µM (series often up to 46.1 µM), for the others: at the highest dose activity, positive = re-replication, most hits filed as activators | 350,000 tested, 2.9% active | AID 624296; also: % of control where 0% means no effect; nearly all actives have a fitted effect of over 50% in size
KB-V1 cytotox: kills drug-selected multidrug resistant KB-V1 cells; KB-V1 MDR cells viability, CellTiter-Glo, 72 h; Potency, µM (series often up to 46.1 µM), hits mostly cytotoxic; 400,000 tested, 3.4% active; AID 1347076; also: % is scaled to controls: 0 for no effect and ±100 for the full control effect; nearly all actives have a fitted effect of over 60% in size
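Luminescent ATP read-out (CellTiter-Glo, 10 min) measures survival of drug-selected KB-V1 MDR cells after 72 h, 37 degrees C compound exposure. Medium: phenol-red-free DMEM, 10% FBS. Values from fitted concentration-response curves.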
Active calls of the source: *; i = inactive; ? = inconclusive; . = not tested or not shown; [ ] = another dose, or the depositor's remark. Sampled rows, rich in hits. Any-hit rate of the full collection: about 8%. Calls follow the shape of the dose curve; as a rule, active = well fitted curve in the direction sought with a large enough effect; inconclusive = small, poorly fitted or top-dose-only effect, or another doubt; inactive = no such curve, though single readings can be large; an effect the other way counts as inactive or inconclusive. Potency is read from the fitted curve at half-maximal effect.

SMILES	HT1080 IDH1KD tx	HT1080-NT tox	SW480 rereplic	KB-3-1 tox	MCF10A rerep	KB-V1 cytotox
CNC(=O)OCc1nc(SSC(C)(C)C)n(C)c1COC(=O)NC	18.4µM*	?	4.11µM*	?	2.91µM*	i
N#C/C(=C\C1CC=CCC1)c1nc2ccccc2[nH]1 (stereo not drawn)	?	?	?	?	?	13µM*
CCN(CC(=O)Nc1ccccc1C(F)(F)F)C(=O)c1cc(-c2ccccc2)nn1-c1ccccc1	-6.5%	2.2%	-10.4%	i	10.3µM*	i
COc1ccc(COC(=O)C2=C(C)NC(=O)NC2c2cccc(OC)c2OC)cc1 (stereo not drawn)	-11.5%	6.7%	29.3%	i	-2.5%	i
CCOCCCNC(=O)C1CCN(C(=O)N(C)C)CC1	8.1%	15.5%	10.2%	i	-6.2%	i
Cc1c(C(=O)N(Cc2cccc(F)c2)C2CCS(=O)(=O)C2)oc2cc(Br)ccc12 (stereo not drawn)	.	.	.	i	.	i
CC(/C=N/NC(=O)c1n[nH]c2c1CCC2)=C\c1ccccc1	0.366µM*	0.184µM*	0.731µM*	0.326µM*	0.259µM*	0.206µM*
CCOC(=O)C(C)Sc1nc2c(c(-c3cccs3)c1C#N)CCC2 (stereo not drawn)	-13.2%	-12.1%	23.7%	i	16.4µM*	i
O=C(CSc1nc(C2CC2)nc2sc3c(c12)CCCC3)NCc1ccco1	4.0%	0.0%	1.1%	i	16.4µM*	i
Cc1cccc2c(=O)c(-c3ccc4c(c3)OCO4)c(NC(=O)c3ccco3)oc12	-11.7%	-6.2%	-1.0%	i	2.3%	i
Cc1ccc(NC(=O)Cn2nc(C(=O)O)c3ccccc3c2=O)cc1S(=O)(=O)N1CCCCC1	13.7%	2.4%	-6.8%	i	-2.6%	i
Cn1c(=O)c2c(nc(CN3CCc4ccccc4C3)n2CCCO)n(C)c1=O	1.5%	2.8%	-0.4%	i	?	?
Cc1cccc(NC(=O)Cn2nc([N+](=O)[O-])c(Br)c2C)n1	10.9%	11.7%	7.3%	i	3.2%	?
O=C(c1ccc2ccccc2c1)N1CCN(c2ccc(O)cc2)CC1	-10.9%	-8.4%	6.0%	i	?	23.1µM*
Cc1ccc(C)c(OCC(=O)NC2CCCCCC2)c1	-23.9%	-11.7%	0.0%	i	?	13µM*
O=c1[nH]c(CSc2nc3ccccc3s2)nc2ccccc12	-10.5%	-14.9%	2.1%	i	?	i
O=C(CNC(=O)c1ccccc1Cl)c1ccccc1	21.8%	21.5%	-1.4%	i	-5.1%	i
C/C(=N\Nc1cc(C)nc(-c2ccccc2O)n1)c1ccccc1	?	?	?	i	?	i
COC(=O)c1cc(-c2cc(OC)ccc2OC)nc2c1c(=O)n(C)c(=O)n2Cc1ccccc1	8.8%	11.2%	2.31µM*	i	6.51µM*	?
O=C(CNC(=S)N(Cc1ccccc1Cl)C1CCCC1)NCCCN1CCOCC1	16.2%	7.0%	0.2%	i	-2.1%	i
CCOC(=O)C1=C(COC(=O)/C=C/c2cc(Br)ccc2F)NC(=O)NC1C (stereo not drawn)	-1.8%	-1.0%	-0.3%	i	3.6%	i
CC(C)N(C(=O)NC(=O)Nc1ccc(S(=O)(=O)N2CCCC2)cc1)S(C)(=O)=O	-6.9%	-2.9%	2.4%	i	0.651µM*	i
CCCC(C(=O)NNC(=O)c1ccncc1)c1ccccc1 (stereo not drawn)	10.3%	0.5%	-15.2%	i	-10.8%	i
O=C(NC1CCSC1=O)c1ccccc1 (stereo not drawn)	7.4%	10.9%	-2.2%	i	-0.1%	i
CCOC(=O)c1c(C)n(C)c2ccc(OCC(O)Cn3nc(C)c(Br)c3C)cc12 (stereo not drawn)	-1.0%	-4.3%	9.3%	?	14.6µM*	?
SMILES	HT1080 IDH1KD tx	HT1080-NT tox	SW480 rereplic	KB-3-1 tox	MCF10A rerep	KB-V1 cytotox
CCOC(=O)c1c(C)c(C(=O)NCc2ccccn2)c(C)n1CC	-0.9%	-14.0%	?	i	17.5%	16.4µM*
Cc1ccc(S(=O)(=O)N2CCN(C(=O)C3COc4ccccc4O3)CC2)cc1C (stereo not drawn)	-0.1%	-2.4%	0.9%	i	11.8%	9.2µM*
Cc1nc(Sc2ccc(Br)cc2)c(C#N)c(C)c1[N+](=O)[O-]	?	?	18.4%	?	20.6µM*	?
O=C(Oc1ccc2c3c(c(=O)oc2c1)CCCC3)c1ccco1	6.5%	14.8%	-21.0%	i	3.1%	i
COc1ccc2c(CNCc3cccs3)c(C(=O)O)n(Cc3ccc(F)cc3Cl)c2c1	.	.	.	i	.	?
CSc1nc(O)c(C(c2ccccc2)c2c(O)nc(SC)[nH]c2=O)c(=O)[nH]1	5.0%	5.0%	-9.4%	i	-29.0%[9.22 µM]	i
Cc1ccc(S(=O)(=O)c2nc(S(=O)(=O)c3ccccc3)sc2N2CCN(C)CC2)cc1	?	?	35.8%	?	23.1µM*	?
CCCn1cnc2scc(-c3ccc(OC)cc3)c2c1=O	-2.8%	-4.4%	-3.8%	i	12.4%	i
CCC(C)c1ccc(OCC(=O)O)cc1 (stereo not drawn)	5.6%	7.0%	0.8%	i	3.2%	i
CCOC(=O)C1CCN(C2CC(=O)N(c3ccc(OCC)cc3)C2=O)CC1 (stereo not drawn)	14.0%	10.3%	-4.7%	i	-2.5%	i
CCC(CO)Oc1cc(NCc2ccc(C)c(C)c2)c2ncn(C(C)C)c2c1 (stereo not drawn)	-16.2%	?	5.17µM*	?	14.6µM*	i
NC(=O)c1ccc(N=Cc2ccc([N+](=O)[O-])s2)cc1	1.6%	?	3.26µM*	?	14.6µM*	?
COc1ccc(N2C(c3ccsc3)=Cc3cc4c(cc3C2c2c[nH]c3ccccc23)OCO4)cc1 (stereo not drawn)	?	20.6µM*	.	?	.	i
Cc1ncsc1CCC(=O)N1CCCC(Nc2ccc(F)c(F)c2)C1 (stereo not drawn)	-7.2%	-4.4%	2.4%	i	7.5%	?
O=C1C=C(Nc2ccccc2)C(=O)c2ccccc21	?	14.6µM*	?	?	3.7%	?
COc1ccc(N2CCN(C(=O)c3ccc(S(=O)(=O)N4CCCC4)cc3)CC2)cc1	9.9%	1.5%	-4.5%	i	-3.9%	i
Cc1ccc2nc(SCC(=O)Nc3cccc(F)c3)nc(=O)n2c1	2.1%	7.9%	-6.0%	?	8.0%	9.2µM*
C=CCn1c2ccccc2c2nnc(SCC(=O)NC(C(=O)OC)C(C)C)nc21 (stereo not drawn)	-7.5%	-10.5%	-2.5%	i	-0.3%	8.2µM*
